# According to PubChem BioAssay (EPA / NIEHS):
# Calls of active or inactive are those of the source. How the source made its calls: active means hit-call score of the fitted dose curve at least 0.9, where 1 is the maximum; inactive means score below 0.9.
# Test: CCTE_Harrill_HTTr_Apoptosis_MCF7: CCTE's 6-hour Apoptosis Assessment for the High-Throughput Transcriptomics (HTTr) Platform, in MCF-7 cells cultured in DMEM + 10% fetal bovine serum, Harrill Lab (AID 2284011)
# Description: This is a cell-based assay that evaluates apoptosis using high content imaging to evaluate activation of caspase-3/7 using the CellEvent Caspase 3/7 Green detection reagent in 384-well format.One of seven assay components measured from the CCTE_Harrill_HTTr_Apoptosis assay. This was part of a full screening experiment. This is a cell-based assay that evaluates apoptosis in MCF-7 cells cultured in DMEM + 10% fetal bovine serum. High content imaging is used to evaluate activation of caspase-3/7 using the CellEvent Caspase 3/7 Green detection reagent. Measurements are taken at 6 hours after chemical dosing in 384-well format.The assay component endpoint CCTE_Harrill_HTTr_Apoptosis_MCF7 was analyzed with bidirectional fitting relation to DMSO as the negative control and baseline of activity. Using a type of viability reporter, gain-of-signal activity can be used to evaluate activation of caspase-3/7 using the CellEvent Caspase 3/7 Green detection reagent to understand changes in apoptosis. To generalize the intended target to other relatable targets, this assay endpoint is annotated to cell cycle, where the subfamily is apoptosis.
# Chemicals were tested in MCF7 cells in an eight point dilution series with a six hour exposure duration.
row,Compound,outcome
1,C[N+](C)(C)CC(=O)[O-],inactive
2,N#Cc1sc2c(=O)c3ccccc3c(=O)c=2sc1C#N,inactive
3,Nc1ccccc1,inactive
4,CN(C)C(=O)C(c1ccccc1)c1ccccc1,inactive
5,CN(C)N,inactive
6,COc1ccc2c3c1O[C@H]1[C@@H](O)C=C[C@H]4[C@@H](C2)N(C)CC[C@@]341,inactive
7,CC(C)[C@@H](C(=O)O[C@@H](C#N)c1cccc(Oc2ccccc2)c1)c1ccc(Cl)cc1,inactive
8,CC(C)(C)OOC(C)(C)C#CC(C)(C)OOC(C)(C)C,inactive
9,Cc1ccc2cc3c(ccc4ccccc43)c3c2c1CC3,inactive
10,C=COCCCl,inactive
11,O=C(CCl)c1ccccc1,inactive
12,O=C1C=CC(=O)C=C1,inactive
13,COCCOC(C)=O,inactive
14,[N-]=[N+]=CC(=O)OC[C@H](N)C(=O)O,inactive
15,CC(C)(O)C#N,inactive
16,O=CC=Cc1ccccc1,inactive
17,OC(Cn1cncn1)(c1ccc(F)cc1)c1ccccc1F (stereo not given),inactive
18,CCC[N+](=O)[O-],inactive
19,Oc1ccc(Cl)cc1,inactive
20,O=[N+]([O-])c1ccccc1Cl,inactive

row,Compound,outcome
1,CC(C)(Cl)Cl,inactive
2,ClC1=C(Cl)[C@]2(Cl)[C@H]3[C@H]([C@H](Cl)C(Cl)[C@@H]3Cl)[C@@]1(Cl)C2(Cl)Cl (stereo not given in full),inactive
3,CCOP(=S)(OCC)Oc1cnc2ccccc2n1,inactive
4,O=P1(NCCCl)OCCCN1CCCl (stereo not given),inactive
5,Cc1cc(N)ccc1N,inactive
6,CN1C(=O)CCS(=O)(=O)C1c1ccc(Cl)cc1 (stereo not given),inactive
7,CC(Oc1ccc(Oc2ncc(C(F)(F)F)cc2Cl)cc1)C(=O)O (stereo not given),inactive
8,CNC(=O)ON=C(CSC)C(C)(C)C,inactive
9,COc1cccc([C@@]2(O)CCCC[C@@H]2CN(C)C)c1,inactive
10,Cl,inactive
11,[Cd+2].[Cl-].[Cl-],inactive
12,CCCN(CC1CC1)c1c([N+](=O)[O-])cc(C(F)(F)F)cc1[N+](=O)[O-],inactive
13,COc1cccc2c1cc([N+](=O)[O-])c1c(C(=O)O)cc3c(c12)OCO3,inactive
14,Nc1ccc(Cl)c(Cl)c1,inactive
15,CC(C)(C)C(O)C(Oc1ccc(-c2ccccc2)cc1)n1cncn1 (stereo not given),inactive
16,O=C(O)c1ccccc1C(=O)Nc1cccc2ccccc12,inactive
17,CCCC(C)(COC(N)=O)COC(=O)NC(C)C (stereo not given),inactive
18,[Cl-].[Cl-].[Cl-].[Gd+3],inactive
19,Clc1c(Cl)c(Cl)c2c(c1Cl)Oc1c(Cl)c(Cl)c(Cl)c(Cl)c1O2,inactive
20,CC1(C)[C@H](C(=O)O[C@H](C#N)c2cccc(Oc3ccccc3)c2)[C@@H]1C=C(Br)Br,inactive
